Experimental data from PubChem BioAssay AID624305 (National Center for Advancing Translational Sciences (NCATS), 2012).
Results filed as inconclusive are left out. Active and inactive are the calls of the source. Calls follow the shape of the dose curve; as a rule, active = well fitted activation curve with a large enough effect; inconclusive = small, poorly fitted or top-dose-only effect; inactive = no such curve, though single readings can be large or run the other way.

Experiment: qHTS assay for re-activators of p53 using a Luc reporter: Hit Validation; also: nearly all actives have a fitted effect of over 75% in size; as to activation: 0% is about no effect
Conditions: p53-responsive luciferase reporter cells, luminescence, H1299 line expressing heat-sensitive Ala138Val p53; series mostly up to 46.1 µM; activation: at the top concentration
In short: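 Hit confirmation with a 1:5 dilution series, at 37 deg C for 24 hrs, in H1299 cells co-expressing temperature-sensitive p53-A138V and p53-responsive luciferase. Nocodazole served as control; luminescence read after 10 min with detection reagent.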
Potency is read from the fitted curve at half-maximal effect.

| Structure (SMILES) | activation | Potency |
| --- | --- | --- |
| O=C(NCC1CCCO1)c1ccc(NC(=O)c2cccc([N+](=O)[O-])c2)cc1 (configuration not stated) | 0% (inactive) |  |
| COC(=O)c1sccc1N/N=C/c1cccc(OC)c1O |  | 0.146 µM (active) |
| Cc1c(C(=O)N2CCc3ccccc32)oc2c1C(=O)CC(C)(C)C2 |  | 4.11 µM (active) |
| Cc1cccc(NC2SC(=O)N(c3ccccc3)C2=O)c1 (configuration not stated) | 41.1% (inactive) |  |
| CCCCOC(=O)c1ccc(NC(=O)CSc2nncn2C)cc1 | 41.1% (inactive) |  |
| O=C1c2cccc3cc([N+](=O)[O-])cc(c23)C(=O)N1CCN1CCCC1 | 147% (inactive) |  |
| COc1ccc2oc(-c3cccc(NC(=O)CSc4ccc(Cl)cc4)c3)nc2c1 | -2.44% [at 9.22 µM] (inactive) |  |
| O=C(Nc1ccc(Cl)cn1)C1CCN(c2ncnc3c2nc2n3CCCCC2)CC1 | 34.9% (inactive) |  |
| CCc1cc2c(=O)c(-c3ccc4c(c3)OCCO4)coc2cc1OS(C)(=O)=O |  | 4.61 µM (active) |
| O=C(NCCC1=CCCCC1)c1ccc(F)c(S(=O)(=O)N2CCOCC2)c1 | -84.4% (inactive) |  |
| CCOC(=O)C1=C(C)Nc2ncnn2C1c1c[nH]c2ccccc12 (configuration not stated) | 31.2% (inactive) |  |
| Nc1nc(-c2ccc([N+](=O)[O-])cc2)cs1 | 20.3% (inactive) |  |
| O=C(Nc1cccc(O)c1)C(=O)Nc1ccccn1 |  | 2.31 µM (active) |
| COc1ccc(NC(=O)/C(Cl)=C(/Cl)S(=O)(=O)Cc2ccc(C)cc2)cn1 | -94.3% (inactive) |  |
| COCCn1c(SCC(=O)c2c(N)n(C3CC3)c(=O)[nH]c2=O)nnc1-c1cccc(C)c1 | -7.81% (inactive) |  |
| NC(=O)c1ccc(-n2c(CCC(=O)O)ccc2-c2cccs2)cc1 | -8.33% (inactive) |  |
| CC(=O)c1ccc(NC(=O)CCc2nnc3ccc(NCc4ccco4)nn23)cc1 |  | 11.6 µM (active) |
